The campaign covered roughly 330,000 compounds. About 1,900 (0.58%) were called active. Roughly 4% stayed inconclusive and do not appear here. Cut-off read from the data, not from the text of the source: inconclusive = inhibition above about 70% without an active follow-up result; inactive = below that. These entries were drawn from the full list. Entries with a potency or affinity are not part of this list.
Assay: M. tuberculosis growth inhibition, HTS (AID 449762);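 note: bacterial growth assessed after seven days of incubation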
Details: M. tuberculosis H37Rv growth inhibition, 7H9 media; at 25 µM; active compounds read high
With `COc1ccc(S(=O)(=O)N2CCOC2CNC(=O)C(=O)NCc2ccco2)cc1` (stereo not given) the inhibition was 0.26% (inactive). For `CCC(C)Nc1nc(Cl)nc(NCCOc2ccccc2)n1` (stereo not given), the inhibition was 5.37% (inactive). For `O=C(CCC(=O)N(CC(=O)NC1CCCCC1)CC1CCCO1)Nc1nccs1` (stereo not given), the inhibition was -1.08% (inactive). In the case of `Cc1c(Cl)cccc1NC(=O)c1cc(-c2ccco2)on1`, the inhibition was 3.35% (inactive). With `O=C(Nc1cccnc1Cl)c1cc(-c2ccc(Cl)cc2)on1` the inhibition was 5.26% (inactive). For `O=[N+]([O-])c1ccc(-c2cnc(SCc3ccccc3Cl)[nH]2)cc1`, the inhibition was -2.76% (inactive). With `COc1ccccc1CSc1ncc(-c2ccc([N+](=O)[O-])cc2)[nH]1` the inhibition was -2.06% (inactive). For `COCC(=O)N1CCC(Oc2cccc(C(=O)NCc3ccccn3)c2)CC1`, the inhibition was -0.85% (inactive). For `CCCCN1C(=O)/C(=C2/C=CC=CN2C)SC1=S`, the inhibition was -5.48% (inactive). With `O=C(O)CCN1C(=O)C(=C2CCCCCC2)SC1=S` the inhibition was -3.58% (inactive). In the case of `CCCCn1nc2cc(C(=O)NCc3ccc(OC(F)(F)F)cc3)ccc2c1OC`, the inhibition was 6.36% (inactive). With `O=C(NN1CCOCC1)C12CC3CC(CC(C3)C1)C2` the inhibition was -3.63% (inactive). For `COc1ccc2c3c([nH]c2c1)C1CC2C(CC(O)C(OC)C2C(=O)O)CN1CC3` (stereo not given), the inhibition was -4.38% (inactive). For `COc1ccc2c3c([nH]c2c1)[C@H]1C[C@H]2[C@H](C[C@@H](O)[C@H](OC)[C@H]2C(=O)O)CN1CC3`, the inhibition was 1.26% (inactive). For `C=Cn1nc(C)c2ccccc2c1=O`, the inhibition was -3.9% (inactive). For `COC(=O)c1cc(=O)n(CCc2ccccc2)c(=Nc2ccc(F)cc2)s1`, the inhibition was 4.1% (inactive). For `COC(=O)c1cc(=O)n(Cc2ccc(F)cc2)c(=Nc2ccccc2)s1`, the inhibition was 4.7% (inactive). In the case of `COc1cccc(NC(=O)[C@H](CC(C)C)NC(=O)N2CCn3c2nc2ccccc23)c1`, the inhibition was 11.4% (inactive). In the case of `NC(=O)[C@H](Cc1cc2ccccc2s1)NC(=O)[C@@H]1CC2(CC(c3cccc(NC(=O)[C@@H]4CCC(=O)N4)c3)=NO2)CN1C(=O)c1ccccc1` (stereo not given in full), the inhibition was -4.74% (inactive). With `NC(=O)C1CCN(CCCNC2CC(=O)N(Cc3ccc(N4CCCC4=O)cc3)C2=O)CC1` (stereo not given) the inhibition was -6.69% (inactive). In the case of `Nc1cc(C(=O)OCC(=O)NNC(=O)c2ccccc2F)ccc1Cl`, the inhibition was 25.6% (inactive). With `Nc1cc(C(=O)OCC(=O)NNC(=O)c2ccccc2)ccc1Cl` the inhibition was 35.4% (inactive). With `CCOc1cc(Cl)c(CNCCCN2CCOCC2)cc1OC` the inhibition was 5.34% (inactive). In the case of `CCOC(=O)c1c(C)[nH]c(C(=O)COC(=O)c2cc(C)oc2C)c1C`, the inhibition was -7.77% (inactive). For `N#Cc1ccc(-c2ccc3c(c2)OCO3)nc1SCC(=O)OCc1ccccc1`, the inhibition was -7.31% (inactive). With `COc1ccc(-c2ccc(C#N)c(SCC(=O)NCCc3ccccc3)n2)cc1OC` the inhibition was 8.95% (inactive). With `S=C(NC1CCCCC1)N1CCN(Cc2ccccc2Cl)CC1` the inhibition was 1.74% (inactive). With `COc1ccc2c(COC(=O)CCS(=O)(=O)c3ccccc3)cc(=O)oc2c1` the inhibition was -17.5% (inactive). With `O=c1[nH]c(CSc2ccccn2)nc2ccccc12` the inhibition was 3.19% (inactive). For `Cn1c(SCc2nc3ccccc3c(=O)[nH]2)nc2ccccc21`, the inhibition was 1.19% (inactive). In the case of `O=C(c1ccco1)N1CCN(C(=S)Nc2ccc(Br)cc2Cl)CC1`, the inhibition was -10.4% (inactive). In the case of `COc1cccc(-c2cc(C(=O)O)no2)c1`, the inhibition was -0.44% (inactive). In the case of `COC(=O)c1cc(-c2ccccc2)on1`, the inhibition was 69.8% (inactive). For `CCOc1ccc(NC(=O)COc2nsnc2N2CCOCC2)cc1`, the inhibition was -1.39% (inactive). In the case of `CCN(c1ccccc1)S(=O)(=O)c1ccc(Cl)c(NC(=O)COC(=O)c2ccc[nH]c2=O)c1`, the inhibition was -8.08% (inactive). With `CCCCCCn1nc(C(=O)OCC(=O)c2c(N)n(C)c(=O)n(C)c2=O)c2ccccc2c1=O` the inhibition was 9.07% (inactive). With `COc1ccc2c3n(nc2c1)CCN=C3c1ccc(Cl)cc1` the inhibition was 4.84% (inactive). In the case of `COc1ccc(C2=NCCn3nc4cc(OC)ccc4c32)cc1`, the inhibition was 1.06% (inactive). For `Cc1ccc2[nH]c(C)c(CCNC(=O)c3c(N)no[n+]3[O-])c2c1`, the inhibition was -0.11% (inactive). For `O=C(NCCCn1ccnc1)c1cc2cc([N+](=O)[O-])ccc2oc1=O`, the inhibition was -5.35% (inactive). In the case of `O=C(NC1CCCCC1)C(c1cccs1)N(CC1CCCO1)C(=O)c1csnn1` (stereo not given), the inhibition was -12% (inactive). In the case of `CC(=O)c1ccc(S(=O)(=O)N2CCc3ccccc3C2)cc1`, the inhibition was 0.34% (inactive). For `CC1CC(C)CN(C(=O)CSc2nnc(-c3ccc(Cl)s3)o2)C1` (stereo not given), the inhibition was 20.5% (inactive). With `CCOC(=O)N1CCN(C(=O)CSc2nnc(-c3ccccc3OC)o2)CC1` the inhibition was 41.9% (inactive). For `O=C(c1cc2n(n1)C(C(F)(F)F)CC(c1ccc(F)cc1)N2)N1CCCC1` (stereo not given), the inhibition was -3.19% (inactive). With `O=C(Nc1cccnc1Cl)c1cccc(F)c1` the inhibition was 9.84% (inactive). In the case of `CC(C)NC(=O)COC(=O)c1cc(Br)ccc1Cl`, the inhibition was 21.9% (inactive). With `CC(C)(C)NC(=O)COC(=O)c1ccc(F)cc1Cl` the inhibition was 49.4% (inactive). For `COc1ccc(NC(=O)CCC(=O)Nc2nnc(C3CCCCC3)s2)c(OC)c1`, the inhibition was 7.63% (inactive). With `Cc1cc(CN2CCCC(CO)(Cc3cccc(Cl)c3)C2)n[nH]1` (stereo not given) the inhibition was 2.25% (inactive). For `OCC1(Cc2cccc(Cl)c2)CCCN(Cc2ccc(F)c(F)c2)C1` (stereo not given), the inhibition was 16.1% (inactive). With `c1ccc2nc3c(nc2c1)[nH]c1ccccc13` the inhibition was -2.41% (inactive). With `c1ccc(-c2nc3ccccc3[nH]2)cc1` the inhibition was 9.27% (inactive). For `CC1(C)Cc2c(cnn2-c2cccc(F)c2)C(NC(=O)CSc2ccncc2)C1` (stereo not given), the inhibition was -11.2% (inactive). For `CCCCN1C(=N)N([C@@H](C)CN2CCC[C@H]2CN2C(N)=NC[C@H]2CC(C)C)C[C@H]1[C@H](C)CC`, the inhibition was -9.24% (inactive). With `O=c1c2ccccc2oc2cc(NCCCn3ccnc3)ccc12` the inhibition was 64.1% (inactive). For `O=c1c2ccccc2oc2ccc(NCCCn3ccnc3)cc12`, the inhibition was -0.23% (inactive). In the case of `Nc1c(C(=O)Nc2ccc3c(c2)OCCO3)nnn1Cc1ccc(Cl)cc1`, the inhibition was 0.83% (inactive). For `CCN(CC)c1ccccc1`, the inhibition was 5.27% (inactive). With `Nc1ccc(N(CCO)CCO)cc1` the inhibition was 6.03% (inactive). With `O=C(NCc1ccc(Cl)cc1)C1CCN(c2cnccn2)CC1` the inhibition was 1.73% (inactive). With `Cc1ccc(NC(=O)Cn2cccc2)cc1` the inhibition was 3.9% (inactive). With `CC(C)(C)c1csc(NNC(=O)c2ccc(Br)cc2)n1` the inhibition was 66.5% (inactive). In the case of `COc1ccc2[nH]c3c(c2c1)CCN1C(=O)N([C@@H](C)C(=O)NCCc2ccc(OC)c(OC)c2)C(=O)[C@]31C`, the inhibition was -11.9% (inactive). For `CN(C)/C=C1\C(=O)N(c2ccc([N+](=O)[O-])cc2)N=C1c1ccccc1`, the inhibition was -2.09% (inactive). For `CN(C)/C=C1/C(=O)N(c2ccc([N+](=O)[O-])cc2)N=C1c1ccccc1`, the inhibition was 0.35% (inactive). With `NC(=O)c1ccsc1N` the inhibition was 6.02% (inactive). With `NC(=O)c1ccc(Cn2c(C(=O)c3ccc(Cl)cc3)c3ccccc3[n+]2[O-])cc1` the inhibition was 2.02% (inactive). In the case of `COCCn1c(-c2ccc(OC)cc2)cnc1SCC(=O)Nc1cccc2ccccc12`, the inhibition was 57.1% (inactive). In the case of `CCOc1ccc(CNc2ncc(-c3ccccc3)n2C)cc1`, the inhibition was 8.71% (inactive). For `Cn1c(CCNC(=O)c2ccco2)nc2ccccc21`, the inhibition was -1.68% (inactive). In the case of `Cc1cccc(NC(=O)CCCNC(=O)c2ccc(Cl)cc2)n1`, the inhibition was -15.3% (inactive). With `COc1cc(Cn2ccnc2)c(OC)cc1Cn1ccnc1` the inhibition was 0.13% (inactive). With `COc1ccc(NCc2ccc(OC)c(Cn3ccnc3)c2)c(OC)c1` the inhibition was 17.3% (inactive). With `CCCC(=O)Nc1ccc(-c2csc(NNC(C)=O)n2)cc1` the inhibition was 8.91% (inactive). For `CCc1nc(OCCN(C)C)c2oc3ccccc3c2n1`, the inhibition was 5.77% (inactive). With `CN(C)CCOc1ncnc2c1oc1ccccc12` the inhibition was -7.93% (inactive). For `O=C(CCSc1nc(-c2ccco2)cc(C(F)(F)F)n1)NCc1ccccn1`, the inhibition was -4.91% (inactive). In the case of `Cc1nc2scc(-c3cccs3)c2c(=O)n1N`, the inhibition was -9.74% (inactive). In the case of `Cc1ccc(C)n1-n1c(C)nc2scc(-c3cccs3)c2c1=O`, the inhibition was 1.92% (inactive). In the case of `CCCCc1nn(-c2cc(Cl)ccc2OC)c2c1C(=O)CCC2`, the inhibition was -11.2% (inactive). In the case of `CCOC(=O)c1nn(-c2ccc(F)cc2)c2nc(CC(C)C)c(C#N)c(=O)n12`, the inhibition was -13.7% (inactive). For `Cc1cccc(OC(C)C(=O)OCC(=O)N2CCN(c3ccccc3)CC2)c1` (stereo not given), the inhibition was 69.9% (inactive). For `CCc1cc(C(=O)OCC(=O)N2CCC(c3ccccc3)=N2)sc1C`, the inhibition was 9.02% (inactive). For `Cc1ccc(C(=O)OCC(=O)N2CCC(c3ccccc3)=N2)cc1`, the inhibition was -0.51% (inactive). For `COc1ccc(NC(=O)c2cc(-c3cc(C)ccc3O)n[nH]2)cc1Cl`, the inhibition was -5.54% (inactive). For `CC(C)(Oc1ccc(Cl)cc1)C(=O)NCc1n[nH]c(=O)c2ccccc12`, the inhibition was -7.84% (inactive). For `Cc1nn(C)cc1/C=N/NC(=O)C(C)(C)Oc1ccc(Cl)cc1`, the inhibition was -2.26% (inactive). In the case of `CCOc1ccc(NC(=S)/C(=C(\[O-])c2ccc(C)c([N+](=O)[O-])c2)[n+]2ccccc2)cc1`, the inhibition was -4.46% (inactive). In the case of `Cc1ccc(NC(=S)Nc2cc(-c3ccccc3)[nH]n2)cc1Cl`, the inhibition was 3.77% (inactive). In the case of `CCOc1ccc(NC(=S)Nc2cc(C)[nH]n2)cc1`, the inhibition was 11.8% (inactive). For `Cc1ccc(CNC(=S)Nc2ccc(C)c([N+](=O)[O-])c2)cc1`, the inhibition was 1.67% (inactive). In the case of `O=C(CN(C(=O)CNC(=O)c1cccs1)c1ccc(F)cc1)NC1CCCC1`, the inhibition was -5.64% (inactive). In the case of `Cc1ccc(C(=O)Nc2cnc3sc(C)nn3c2=O)cc1`, the inhibition was -8.53% (inactive). In the case of `CC1=C(C(=O)OCC2CCCO2)C(c2ccc(C)cc2)C2=C(CCCC2=O)N1` (stereo not given), the inhibition was -4.69% (inactive).
